Screening data from PubChem.
Sampled rows, rich in hits. Any-hit rate of the full collection: about 1.7%.
Mtb hypoxia rep: Mtb hypoxia fluorescent reporter inhibition; 300,000 compounds, 0.1% hits; M. tuberculosis hypoxia-regulated fluorescent reporter, fluorescence; fluorescence inhibition, % (test concentration not listed); AID 1159583; in the data active = fluorescence inhibition mostly above about 23%, no sharp cut-off; inactive = mostly below about 17%
PfHsp40 rescue: rescue of PfHsp40-mediated yeast toxicity; S. cerevisiae expressing PfHsp40, growth rescue, ATP luminescence; growth rescue, % at 12.5 µM; 340,000 compounds, 0.68% hits; AID 504582; in the data active = growth rescue above about 28%, passing the limit was not always enough; inconclusive = no clear call, values can overlap the other calls;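 also: yeast W303a lacking pdr1 and pdr3 grown in galactose medium; growth measured after three days at 30 °C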
CCHF vOTU inh: blocks the CCHF virus ovarian tumor domain protease | CCHFV vOTU protease, Pep-AMC fluorescence | inhibition, % at 11.5 µM | 370,000 compounds, 0.55% hits | AID 651958; in the data active = inhibition above about 30%
RecA splice inh: Mtb RecA intein splicing inhibition | P9WHJ3 | cell-free RecA intein splicing, fluorescence | inhibition, % (no concentration beside the values) | 290,000 compounds, 0.75% hits; in the data active = inhibition above about 30%; inconclusive = no clear call, values can overlap the other calls
Target sequence (P9WHJ3 whole entry, looked up, canonical isoform): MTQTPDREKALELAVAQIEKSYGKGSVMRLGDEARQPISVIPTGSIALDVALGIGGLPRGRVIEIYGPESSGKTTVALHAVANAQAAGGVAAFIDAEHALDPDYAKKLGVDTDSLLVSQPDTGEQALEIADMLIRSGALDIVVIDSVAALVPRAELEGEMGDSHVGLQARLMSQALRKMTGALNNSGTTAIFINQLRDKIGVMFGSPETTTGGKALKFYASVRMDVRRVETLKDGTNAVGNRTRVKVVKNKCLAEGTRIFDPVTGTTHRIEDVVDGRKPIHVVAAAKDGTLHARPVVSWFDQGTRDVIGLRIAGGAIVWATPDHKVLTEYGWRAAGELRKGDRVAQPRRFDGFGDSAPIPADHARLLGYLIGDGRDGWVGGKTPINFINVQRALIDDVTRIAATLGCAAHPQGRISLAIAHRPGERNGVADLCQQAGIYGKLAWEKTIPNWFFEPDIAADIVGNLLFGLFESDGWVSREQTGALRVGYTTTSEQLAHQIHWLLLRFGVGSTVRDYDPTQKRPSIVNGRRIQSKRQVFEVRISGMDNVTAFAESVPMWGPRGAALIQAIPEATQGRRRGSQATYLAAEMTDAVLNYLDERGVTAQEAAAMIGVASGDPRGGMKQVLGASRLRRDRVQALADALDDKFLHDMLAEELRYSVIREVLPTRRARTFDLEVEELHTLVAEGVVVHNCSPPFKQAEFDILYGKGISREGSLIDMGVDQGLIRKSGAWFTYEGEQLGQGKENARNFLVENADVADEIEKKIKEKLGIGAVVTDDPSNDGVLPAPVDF
Mtb betalactam: beta-lactam sensitization of Mtb H37Rv. M. tuberculosis H37Rv growth with meropenem, percent inhibition. 330,000 compounds, 0.27% hits. inhibition, % at 25 µM;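 also: growth measured after seven days incubation then overnight dye step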
GFP chromophore: counter-screen: blocks GFP chromophore formation. shares compounds with RecA splice inh. cell-free GFP chromophore formation, fluorescence. EC50, µM. 2,100 compounds, 83% hits
Numbers stand for hits; i = inactive; ? = inconclusive; nt = no result given. Unless noted, no rule for the calls is given here.

SMILES	Mtb hypoxia rep	PfHsp40 rescue	CCHF vOTU inh	RecA splice inh	Mtb betalactam	GFP chromophore
CC(C)(C)c1[nH]nc2c1C(c1ccncc1)C(C#N)=C(N)O2 (stereo unspecified)	i	i	i	i	i	nt
CCN1CCN(C(=O)C2CCN(C(=O)Nc3ccccc3)CC2)CC1	i	i	i	nt	i	nt
N#CC1=C(N)N(c2ccccc2)C(c2ccccc2)C1(C#N)C#N (stereo unspecified)	i	i	i	43	i	31
COc1ccc(-c2c[nH]c(=O)[nH]c2=O)cc1OC	i	i	i	i	i	nt
CC(=O)Oc1c(Br)cc(N(C(C)=O)S(=O)(=O)c2ccccc2)c2ccccc12	i	i	i	37	i	5.3
CC1=NN(C(N)=S)C(=O)C1N=Nc1cccc2ccccc12 (stereo unspecified)	nt	nt	nt	nt	i	nt
CCc1ccc(OCC(=O)c2c(O)c3ccccc3oc2=O)cc1	i	i	i	i	i	nt
CCc1nc(N2CCN(C(=O)CCl)CC2)c2c3c(sc2n1)CC(C)CC3 (stereo unspecified)	nt	i	i	87	i	2.6
COC1(OC)C(/C=C/c2ccc(C)cc2)C(C#N)(C#N)C1(OC)OC (stereo unspecified)	nt	i	i	58.7	i	i
O=C1C(C2=C(O)c3ccccc3C2=O)=Nc2ccccc21	i	i	i	47.4	i	1.83
CCc1cccc(OCC(=O)Nc2c[nH]c(=O)[nH]c2=O)c1	i	i	i	i	i	nt
CCOC(=O)c1c(NC(=O)CN2C(=O)NC3(CCCCC3C)C2=O)sc(C(=O)N(C)C)c1C (stereo unspecified)	i	i	i	nt	i	nt
Cc1ccc(C[n+]2c(-c3ccc(C)cc3)cc(-c3ccc(C)cc3)cc2-c2ccc(C)cc2)cc1	nt	?	nt	56	i	14
CC(=NNC(=O)c1cccnc1)c1ccc(C)c([N+](=O)[O-])c1	i	nt	nt	nt	nt	nt
O=C(NCC1(c2ccccc2)CCCC1)C1(c2ccccc2)CCCC1	i	i	i	30.1	i	i
Cc1ccc(NC(=O)c2nc(S(=O)(=O)Cc3ccccc3)ncc2Cl)cc1	nt	i	i	66.3	i	39.7
CCOC(=O)c1ccc(NC(=O)c2nc[nH]c2C(=O)NC(CC(C)C)C(=O)OCc2ccccc2)cc1 (stereo unspecified)	i	nt	nt	nt	nt	nt
COC(=O)C1=C(c2c(C)noc2C)CC2CCC1N2C(=O)NCc1ccc(F)cc1 (stereo unspecified)	i	nt	nt	nt	nt	nt
Brc1cc2c(cc1C1Nc3ccccc3C3C=CCC31)OCO2 (stereo unspecified)	i	i	i	i	i	nt
CC(=O)NC(c1cccc(F)c1)c1nc(-c2ccc(C)c(C)c2)cs1 (stereo unspecified)	nt	nt	i	nt	nt	nt
O=C(Cc1cc(=O)[nH][nH]1)N/N=C/c1ccccc1Cl	nt	nt	i	74.0	i	7.7
COc1ccccc1-c1cc(C(F)(F)F)nc(S(=O)(=O)CCCC(=O)NC(C)C)n1	nt	i	i	i	i	nt
Cc1cc(C=C2C(=N)N3C(=NC2=O)SN=C3S(C)(=O)=O)c(C)n1-c1ccccc1	i	nt	nt	nt	nt	nt
CCCCCCCCCC(=O)NN=Cc1ccc(C)s1	i	nt	nt	nt	nt	nt
Cc1cccn2c(CNCC3(c4ccccc4)CCCC3)c(C(=O)N3CCOCC3)nc12	i	i	i	i	i	i
SMILES	Mtb hypoxia rep	PfHsp40 rescue	CCHF vOTU inh	RecA splice inh	Mtb betalactam	GFP chromophore
Cc1ccc(C2C3C(=O)N(C)C(=O)C3[C@]3(C)C(=O)N(Cc4ccccc4)CC(=O)N23)o1 (stereo partly specified)	i	nt	nt	nt	nt	nt
O=C(CCCOc1ccc(Cl)cc1Cl)NN=CC1CCCCC1	i	nt	nt	nt	nt	nt
CCC(C)C(C(=O)N1CCNCC1)n1cc(CCCCN)nn1 (stereo unspecified)	i	nt	nt	nt	nt	nt
COc1ccc(Cn2c(O)c(/C=N/NC(=O)c3cccnc3)c3ccccc3c2=O)cc1	i	?	i	i	nt	nt
COC(=O)C1=C(c2ccc(OC)c(OC)c2)CC2CCC1N2C(=O)NCCO (stereo unspecified)	i	nt	nt	nt	nt	nt
Cc1ccc(S(=O)(=O)NN=Cc2cn(CC(N)=O)c3ccccc23)cc1	i	nt	nt	nt	nt	nt
O=C(Cc1cc(=O)[nH][nH]1)N/N=C/c1c(F)cccc1Cl	nt	i	i	95.2	i	7.87
Cc1nn(-c2ccccc2)c(Cl)c1CN(C(=O)CCl)c1cccc2ccccc12	i	i	i	67.5	nt	6.28
Cc1nn(-c2ccccc2)c(Cl)c1CN(C(=O)CCl)c1ccc(Cl)cc1	i	i	i	88.5	i	2.17
CC(C(=O)NCc1ccc(S(C)(=O)=O)cc1)C1C[C@@]1(C)C(NC(=O)OCc1ccccc1)c1ccccc1 (stereo partly specified)	i	nt	nt	nt	nt	nt
Cc1ccc(C(=O)OCn2ncc(Cl)c(Cl)c2=O)cc1	i	i	i	74.9	i	6.36
CCc1c(C(=O)NN=Cc2ccc(C)o2)csc1C	i	nt	nt	nt	nt	nt
O=C(Nc1scc(-c2ccccc2)c1C(=O)O)c1ccccc1F	i	i	i	i	i	nt
CCOC(=O)c1c(NC(=S)N2CCOCC2)sc2c1CCN(C(=O)OCC)C2	nt	nt	i	39.4	i	33.2
N#CC1=C(N)Oc2n[nH]c(-c3ccccc3)c2C1c1cccnc1 (stereo unspecified)	i	i	i	80.5	i	17.2
COc1ccc(C2C(C#N)=C(N)Oc3c2c(-c2ccccc2)nn3-c2ccccc2)c(OC)c1OC (stereo unspecified)	i	i	i	i	i	nt
COC(=O)C1CN(C#N)N(c2ccc(Cl)cc2)C12c1ccccc1-c1ccccc12 (stereo unspecified)	i	i	nt	44	i	9.8
Cc1nn(-c2ccccc2)c2c1C(c1ccc(F)cc1F)C(C#N)=C(N)O2 (stereo unspecified)	i	i	i	50.4	i	3.9
COc1ccccc1NS(=O)(=O)c1cc(N)ccc1N1CCCC1	i	i	i	nt	i	nt
O=C(CCl)N(c1ccc(Cl)cc1)c1c[nH]c2ccccc12	35.5	i	i	40.4	i	2.24
COc1cc(-c2noc(C)c2C=Cc2ccc(OC(C)=O)cc2)cc(OC)c1OC	i	nt	nt	nt	nt	nt
O=C(COC(=O)c1ccccc1Br)NCC1CCCCC1	i	nt	i	nt	i	nt
CCOC(=O)C1C2COc3ccc(OC)cc3C2N2C(=O)c3ccc(F)cc3NC(=O)[C@@]12C (stereo partly specified)	i	nt	nt	nt	nt	nt
COC(=O)c1ccccc1OC(=O)c1ccc(Br)o1	nt	i	i	38.4	i	i
Cc1ccc(-n2nc(C)c3c2OC(N)=C(C#N)C3c2ccco2)cc1 (stereo unspecified)	i	i	i	69	i	11
SMILES	Mtb hypoxia rep	PfHsp40 rescue	CCHF vOTU inh	RecA splice inh	Mtb betalactam	GFP chromophore
O=C(c1ccc(N2CCN(CCO)CC2)nc1)N1CCOCC1	i	i	i	37	i	i
COc1cc2cccc(OC)c(=O)c2c(OC)c1OC	nt	i	i	i	i	nt
O=C(NC(=S)NNC(=O)c1ccccc1O)c1ccco1	i	i	i	36	i	i
CCN(CC)c1ccc(/C=C2/C(=O)N(c3ccc([N+](=O)[O-])cc3)N=C2N2CCOCC2)cc1	nt	nt	nt	i	i	nt
Cc1onc(-c2ccccc2)c1-c1nc2ccccc2c(=O)o1	i	i	i	31.8	i	2.29
COc1ccc(NC(=O)Cn2ncc(Cl)c(Cl)c2=O)cc1S(=O)(=O)N1CCOCC1	i	i	i	43.2	i	30.5
O=C(CSc1nc2ccccc2nc1SCC(=O)N1CCOCC1)N1CCOCC1	i	i	i	32	i	i
CC1S/C(=N/N=C/c2cccs2)NC1=O (stereo unspecified)	nt	i	i	i	i	nt
Cc1ccc(Sc2oc(/C=N/n3cnnc3)cc2Br)cc1	nt	i	i	62.0	i	35.2
CCOC(=O)c1c(NC(=O)CSc2nnc(-c3c[nH]c4ccccc34)n2CCOC)sc2c1CCCC2	i	i	i	32	i	i
